The campaign covered roughly 360,000 compounds. About 7,500 (2.1%) were called active. Roughly 8% stayed inconclusive and do not appear here. Calls follow the shape of the dose curve; as a rule, active = well fitted cell-killing curve with a large enough effect; inconclusive = small, poorly fitted or top-dose-only effect, or effect the other way, or another doubt; inactive = no such curve, though single readings can be large or run the other way. The entries come from a sample that favours actives as a whole. A call without a number means that no potency is given here.
Potency is read from the fitted curve at half-maximal effect.

This test is described as follows: qHTS for induction of synthetic lethality in tumor cells producing 2HG: qHTS for the HT-1080-IDH1KD cell line. As to conditions: HT-1080 IDH1 knockdown viability, ATP luminescence, 48 h; series mostly up to 46.1 µM. A digest of the protocol: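 CellTiter-Glo luminescence after 48 h compound exposure at 37 degrees C of IDH1-knockdown HT-1080 cells in 5% FBS RPMI. %Activity scaled between DMSO wells and cell-free media wells, with curves fitted and assigned curve classes.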
(In general: In qHTS, concentration-response curves come from the screen itself.)
Regarding `CC1(C(=O)Nc2ccc3c(c2)OCCO3)CCN1C(=O)Cc1cc(F)ccc1F` (stereo not given), the Potency result is “inactive”.
As for `Cc1cc(C(=O)Nc2nnc(C3CC3)s2)c(C)s1`, the entry is “inactive”.
With `CC(C)c1cc(C(=O)N(C)C2CCCN(Cc3ccccc3F)C2)n(C)n1` (stereo not given) the entry was “inactive”.
Turning to `COc1ccc(NC(=O)CN2C(=O)NC(C)(c3ccccc3)C2=O)cn1` (stereo not given), the Potency result is “inactive”.
As for `NC(CSC(c1ccccc1)(c1ccccc1)c1ccc(-c2ccccc2)cc1)C(=O)O` (stereo not given), the entry is “inactive”; as for `O=C(Nc1ccc(O)cc1)c1ccc(NC(=O)c2ccco2)cc1`, 13 µM (active).
Regarding `Cc1cc(C)c2c(=O)n3c(nc2c1)C(CC(C)C)NC(=O)c1cc2ccccc2cc1-3` (stereo not given), the Potency entry is “inactive”.
As for `CCCCCCN1C[C@@H](O)[C@H](n2cc(COC(=O)c3ccccc3)nn2)C[C@@H]1c1ccc(Cl)cc1`, the entry is “inactive”; as for `CCc1nc2c(OCCOc3ccc(F)cc3)cccn2c1N(C)C(=O)c1ccccc1F`, “inactive”.
As for `CCc1nnc(NC(=O)c2ccco2)s1`, the entry is “inactive”.
As for `CSc1ncccc1C(=O)NCC(c1ccco1)N1CCCCC1` (stereo not given), the entry is “inactive”; as for `CS(=O)(=O)Nc1ccc(C(=O)N2CCCC2)cc1`, “inactive”; as for `COc1cccc(/C=C/c2ccc3ccccc3n2)c1OC(C)=O`, 11.6 µM (active).
As to `O=[N+]([O-])c1ccc(N=Cc2c(O)ccc3ccccc23)cc1`, the Potency is 9.2 µM (active).
In the case of `Nc1nc(SCC(=O)NCCN2CCOCC2)nc2sc3c(c12)CCC3`, the Potency result is “inactive”.
As for `CC(C)c1ccc(NC(=O)[C@@H](NC(=O)N2CC(=O)Nc3ccccc32)C(C)C)cc1`, the figure is 13 µM (active); as for `CCOC1=C2CN(S(=O)(=O)c3ccc(C)cc3)[C@H](c3cccs3)C[C@H]2[C@H]2C(=O)N(c3ccccc3)C(=O)[C@H]2C1`, “inactive”; as for `Cc1ccc(S(=O)(=O)N2[C@@H](Cc3ccccc3)CO[C@H]2CC(=O)OCc2ccccc2)cc1`, “inactive”.
For the compound `CCOc1cc(/C=N/n2cnnc2)c(Br)cc1O`, the Potency result is “inactive”.
With `COC(=O)c1cc(NC(=O)Cc2ccccc2[N+](=O)[O-])ccc1Cl` the entry was “inactive”.
Regarding `COc1ccc(Br)c(Cn2c(C)c(C(=O)NCc3cccs3)sc2=O)c1`, the Potency entry is “inactive”.
For the compound `CCNC(=S)Nc1ccc2c(c1)c(=O)n(C)n2Cc1ccc(Cl)cc1`, the Potency entry is “inactive”.
As for `O=[N+]([O-])c1ccc(C=NN=Cc2ccc([N+](=O)[O-])cc2)cc1`, the entry is “inactive”.
Turning to `CC1=C(C(=O)N(C)C)CC(CC(=O)NCCc2ccccn2)C(=O)N1CCC1=CCCCC1` (stereo not given), the Potency result was “inactive”.
With `CCn1c(SCC(=O)N2CCCC2=O)nc2ccccc21` the entry was “inactive”; with `CSc1nnc(NC(=O)c2nc(S(=O)(=O)Cc3ccc(C)cc3)ncc2Cl)s1`, 6.51 µM (active); with `CC(=O)c1nn(-c2ccccc2)c(=Nc2ccccc2)cc1C`, “inactive”.
With `Cc1ccc(N(Cc2cc(=O)[nH]c3ccccc23)C(=O)CCl)cc1` the figure was 20.6 µM (active); with `O=C(NCc1ccccc1)C1c2ccccc2OCC(=O)N1C1CC1` (stereo not given), “inactive”; with `Cc1ccc(-c2nn(-c3ccccc3)cc2C(=O)NCCCN2CCCC2=O)cc1`, “inactive”.
